L3MBTL1 block = inhibitors of human L3MBTL1; Q9Y468; AlphaScreen L3MBTL1–H3K9me1 peptide binding; Potency, µM (doses to about 57.1 µM), inactives show at the highest dose activity, negative = inhibition, hits mostly inhibitors; 230,000 tested, 0.66% active; further: potency means the concentration at half of the fitted maximal effect; on the % scale 0 is the no-effect control and ±100 the full control effect; nearly all actives have a fitted effect of over 60% in size
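First, the protein-peptide complex forms for 30 min at room temperature (L3MBTL1 50 nM, biotinylated H3K9me1 peptide 75 nM). Next, compounds are pin-transferred and incubated 30 min. Finally, AlphaScreen beads are added and read after 30 min.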
HP1b binding inh = inhibitors of HP1-beta chromodomain binding to methylated histone tails. 390,000 tested, 0.56% active. P83916. AlphaScreen HP1-beta / biotin-H3K9me3 peptide binding. Potency, µM (titrated, usually from 114 µM), for inactives: at the highest dose activity change, negative = inhibition, hits mostly inhibitors; further: potency means the concentration at half of the fitted maximal effect; nearly all actives have a fitted effect of over 70% in size
Target sequence (P83916 whole entry, looked up): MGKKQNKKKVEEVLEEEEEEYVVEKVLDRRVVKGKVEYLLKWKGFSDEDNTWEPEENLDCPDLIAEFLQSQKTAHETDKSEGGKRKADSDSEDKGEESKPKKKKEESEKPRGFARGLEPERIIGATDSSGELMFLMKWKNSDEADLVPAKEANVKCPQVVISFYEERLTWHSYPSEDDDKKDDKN
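AlphaScreen: HP1-beta (50 nM) preformed 30 min with biotin-H3(1-18)K9me3 peptide (50 nM) in PBS pH 7.4, 0.01% Tween-20. Compound added for 30 min at RT, then streptavidin donor/nickel chelate acceptor beads (10 ug/mL) for 30 min.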
JMJD2A Tudor = JMJD2A Tudor domain (human) inhibition | AlphaScreen JMJD2A-Tudor / H3K4me3 peptide binding | Potency, µM (highest dose often 114 µM), for inactives: top-dose activity change, negative = inhibition, hits mostly inhibitors | 390,000 tested, 4.4% active | AID 504339 | O75164; further: potency means the concentration at half of the fitted maximal effect; on the % scale 0 is the no-effect control and ±100 the full control effect; nearly all actives have a fitted effect of over 50% in size
BAZ2B block = BAZ2B (human) inhibition. AlphaScreen BAZ2B-H3K14Ac peptide displacement. Q9UIF8. Potency, µM (titrated, usually from 114 µM), for the others: at the top dose activity change, negative = inhibition, hits mostly inhibitors. 360,000 tested, 4.4% active; further: potency means the concentration at half of the fitted maximal effect; on the % scale 0 is the no-effect control and ±100 the full control effect; nearly all actives have a fitted effect of over 60% in size
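Protein-peptide AlphaScreen: BAZ2B 50 nM, b-H3K14Ac 50 nM, 1x PBS pH 7.4 + 0.01% Tween-20. Preincubation 30 min RT; cpd 30 min RT (top 110 uM); beads 20 min RT, light-protected.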
G9a block = G9a (human) methyltransferase inhibition; Potency, µM (top dose mostly 102 µM), inactives show at the top dose activity, negative = inhibition, usual class: inhibitors; G9a H3K9 monomethylation, AlphaScreen, 2 h; 350,000 tested, 8.8% active; Q96KQ7; further: potency means the concentration at half of the fitted maximal effect; on the % scale 0 is the no-effect control and ±100 the full control effect; nearly all actives have a fitted effect of over 75% in size
Target sequence (Q96KQ7 913-1193 limits assumed): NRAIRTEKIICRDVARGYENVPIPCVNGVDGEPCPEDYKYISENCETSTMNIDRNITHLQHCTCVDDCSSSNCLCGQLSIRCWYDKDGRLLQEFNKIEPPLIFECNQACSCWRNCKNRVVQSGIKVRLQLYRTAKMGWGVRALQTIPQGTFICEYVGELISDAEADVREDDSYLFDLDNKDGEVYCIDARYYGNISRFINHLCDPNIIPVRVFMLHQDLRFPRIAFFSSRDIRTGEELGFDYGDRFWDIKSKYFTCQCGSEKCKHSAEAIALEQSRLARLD
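Methyltransferase reactions run at room temperature for 2 h (20 nM enzyme, 500 nM biotin-H3K9 peptide, 20 uM SAM) after a 15 min compound preincubation; product detected by AlphaScreen beads and anti-H3K9me1 antibody.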
PI5P4K alpha inh = blocks human PI5P4K alpha kinase activity; 330,000 tested, 1.2% active; max response, %; P48426; PI5P4Kalpha enzyme, ADP-Glo luminescence, 60 min; stronger effect = lower value; active means max response of -50% or lower; inconclusive means between -30% and -50%; inactive means -30% or higher; further: value at the top dose of about 77 µM; on the % scale 0 is the no-effect control and ±100 the full control effect
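Single end-point luminescence (ADP-Glo) quantified ADP from PI5P4Kalpha turnover; ATP 5 microM final, 1 h at RT, 0.1% CHAPS and 0.28 mM EGTA in HEPES pH 7.4.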
Active calls of the source: *; [ ] = dose if it differs, or a comment. Hits are enriched below; roughly 11% of the tested compounds scored in any of these assays. Unless noted, the call rests on the fitted dose curve; in most records, active means well fitted inhibition curve with a large enough effect; inconclusive means small, poorly fitted or top-dose-only effect; inactive means no such curve, though single readings can be large or run the other way.

`CS(=O)(=O)c1ccc2nc(NC(=O)CN3CCC(Cc4ccccc4)CC3)sc2c1` gave HP1b binding inh 54.1%, JMJD2A Tudor inconclusive, BAZ2B block -2.4%, G9a block -0.8%[2.33 µM] and PI5P4K alpha inh -5.9.
Screening Cc1nn(C)c2c1c(C(F)(F)F)cc(=O)n2C(C)C(=O)NCCc1ccccc1 (stereo not given) returned HP1b binding inh -4.1%, JMJD2A Tudor -9.7%, BAZ2B block -2.1% and G9a block 2.2%[59 µM].
Screening CCCCC1(C)OC(=O)C(=Cc2ccc(N(CC)CC)cc2)C(=O)O1 (stereo not given) returned L3MBTL1 block -6.4%, HP1b binding inh 12.4%, JMJD2A Tudor inconclusive, BAZ2B block 56.2µM*, G9a block 70.8µM* and PI5P4K alpha inh 5.3.
`COc1cccc(OC)c1C(=O)NC(=S)NNC(=O)[C@H]1C[C@@H]1c1ccccc1` gave L3MBTL1 block 6.7%, HP1b binding inh 64.3%, JMJD2A Tudor -0.7%, BAZ2B block 2.2%, G9a block inconclusive and PI5P4K alpha inh 5.7.
`C=CCc1ccccc1OCC(O)CN1CCN(CCN2C(=O)c3cccc4cccc(c34)C2=O)CC1` (stereo not given) gave L3MBTL1 block -10.2%, HP1b binding inh inconclusive, JMJD2A Tudor inconclusive, BAZ2B block inconclusive, G9a block 39.8µM* and PI5P4K alpha inh -8.9.
`CN1CC[n+]2cnc3ccccc3c21` gave L3MBTL1 block -5.1%, HP1b binding inh 16.1%, JMJD2A Tudor -5.2%, BAZ2B block -14.5% and G9a block 2.51µM*.
For CCn1cc(C(=O)N(C)Cc2ccccc2)c(=O)c2cc(S(=O)(=O)N3CCCCC3)ccc21 the results were HP1b binding inh 32.1%, JMJD2A Tudor -20.7% and G9a block -11.6%[59 µM].
`Cc1cccc(OCC(=O)NN2C(=O)C3C4C=CC(O4)C3C2=O)c1` (stereo not given) gave L3MBTL1 block -1.0%, HP1b binding inh -0.3%, JMJD2A Tudor -11.1%, BAZ2B block -11.7%, G9a block 8.91µM* and PI5P4K alpha inh -3.1.
`CC1=C(C)C(=O)C(CCCCC#CCCCC#CCO)=C(C)C1=O` gave L3MBTL1 block -11.2%, HP1b binding inh inconclusive, JMJD2A Tudor 39.8µM*, BAZ2B block 39.8µM*, G9a block 18.9µM* and PI5P4K alpha inh inconclusive.
Screening C=CCn1c(SCC(=O)Nc2ccc(C(=O)O)cc2)nc2scc(-c3ccccc3)c2c1=O returned L3MBTL1 block -9.4%, HP1b binding inh inconclusive, JMJD2A Tudor -19.4% and PI5P4K alpha inh -91.6*.
`Cc1[nH]n(C(N)=S)c(=O)c1N=Nc1cccc([N+](=O)[O-])c1C` gave HP1b binding inh 6.2%, JMJD2A Tudor inconclusive, BAZ2B block inconclusive, G9a block 56.2µM* and PI5P4K alpha inh -5.1.
`COc1ccc(/C=C2/SC(=O)NC2=O)cc1` gave L3MBTL1 block 2.1%, HP1b binding inh 34.6%, JMJD2A Tudor -10.4%, BAZ2B block -34.5%, G9a block 79.4µM* and PI5P4K alpha inh inconclusive.
O=C(CCN1CCOCC1)c1ccc(Br)cc1 was read as L3MBTL1 block 3.5%, HP1b binding inh -7.8%, JMJD2A Tudor -10.5%, BAZ2B block -14.1% and PI5P4K alpha inh -10.4.
`COC(=O)Cn1c(=O)c(=O)n(CC(=O)OC)c2ccccc21` gave HP1b binding inh -8.4%, JMJD2A Tudor -31.1%, BAZ2B block -31.2%, G9a block 15.0%[59 µM] and PI5P4K alpha inh -2.4.

Assay outcomes: PubChem BioAssay, National Center for Advancing Translational Sciences (NCATS)
